About 9,100 (2.8%) of roughly 320,000 compounds were called active. Inconclusive results (about 3%) are left out. Calls come from the whole dose curve; as a rule, active = well fitted activation curve with a large enough effect; inconclusive = small, poorly fitted or top-dose-only effect; inactive = no such curve, though single readings can be large or run the other way. The full list was thinned out, with actives kept by preference.
experiment: qHTS Assay for Rab9 Promoter Activators; details: Huh7 Rab9 promoter-luciferase reporter, luminescence, 24 h; series mostly up to 9.22 µM; activation, negative = inhibition: at the top concentration; note: nearly all actives have a fitted effect of over 60% in size; for activation, negative = inhibition: % of control where 0% means no effect
From the text: NIH Chemical Genomics Center [NCGC] NIH Molecular Libraries Probe Production centers Network [MLPCN] MLPCN Grant: MH089537-01 Assay Submitter (PI): Yiannis A. Ioannou NCGC Assay Overview: Niemann Pick Type C (NPC) is a rare neurodegenerative lipidosis that is characterized by lipid storage in the endosomal/lysosomal system. Treatment modalities for this devastating disease are currently non-existent due to the severe obstacles associated with accessing the central nervous system with proteins or genes (Ioannou, 2000). We have developed a new paradigm, termed "Orphan Receptor Bypass Therapy" (ORByT), to address these disorders. This paradigm posits the existence of endogenous "suppressor" proteins whose expression can dramatically improve LSD pathogenesis. The goal is the identification/discovery of small chemical compounds that can modulate the expression of these proteins and provide a new treatment modality for these devastating disorders. One such protein whose overexpression reverses aspects of the NPC phenotype is Rab9. We have developed and optimized a cell based luciferase reporter assay in 1536 well format for the identification of up-regulators of the Rab9 promoter.
The Rab9 promoter is cloned in front of the luciferase reporter gene, therefore […] promoter activation results in luciferase expression. Frozen stock of the Rab9 promoter transfected Huh7 cells were obtained from the laboratory of Dr. Yiannis Ioannou (The Mount Sinai School of Medicine, New York, NY). Cells were propagated and maintained at NCGC in medium containing RPMI-1640 supplemented with 10% FBS, 2mM L-glutamine, and 50ug/ml penicillin/streptomycin. Cells were harvested in and plated for assays in OP-MEM I reduced-serum medium supplemented with 10% FBS. The Amplite luciferase reporter gene assay kit was purchased from ABD Bioquest and prepared/stored according to manufacturers recommendations. qHTS Assay Setup: 1.Dispensed 5ul of Huh7 cells stably expressing Rab9-luciferase at a density of 1500 cells per well 1536-well plates. 2.Incubate cells at 37C, 5% CO2, and 95% humidity for 2 hours. 3.Transferred 23nl per well of compound in DMSO solution. 4.Incubated at 37C, 5% CO2, and 95% humidity for 24 hours. 5.Dispensed 3ul per well of Amplite reagent(ABD Bioquest) per well. 6.Incubate at ambient for 10 minutes. 7.Read using the luminescence protocol on the ViewLux plate reader (Perkin Elmer).
Potency is the fitted concentration of half-maximal effect.

Compound | activation, negative = inhibition | Potency
CN1CCN(C(=O)COc2ccc(C(C)(C)C)cc2Br)CC1 | -3.98% (inactive) | –
CC(=O)c1c(O)c(C)c(O)c(Cc2c(O)c3c(c(C(=O)/C=C/c4ccccc4)c2O)OC(C)(C)C=C3)c1O | -18.4% [at 46.1 µM] (inactive) | –
CNCC[C@H](Oc1ccc(C(F)(F)F)cc1)c1ccccc1 | – | inactive
CN(C)C(=O)Oc1ccc2c(c1)O/C(=C\c1ccccc1)C2=O | – | 1410 nM (active)
CCOC(=O)c1c(-c2ccccc2)oc2ccc(OC(=O)N(C)C)cc12 | 1.01% (inactive) | –
O=C(Nc1cccc(OC(=O)N2CCCCC2)c1)N1CCOCC1 | 1.14% (inactive) | –
CN(C)C(=O)Oc1ccc(OCc2cccc[n+]2C)cc1 | -5.21% (inactive) | –
CC(C)(C)c1ccc(OC(=O)N2CCCCC2)cc1 | – | 3160 nM (active)
c1ccc2c(c1)[I+]c1ccccc1-2 | -41.2% [at 46.1 µM] (inactive) | –
C[C@@H]1C[C@@H]2O[C@H]2/C=C\C=C\C(=O)Cc2c(Cl)c(O)cc(O)c2C(=O)O1 | -40.2% (inactive) | –

Source: PubChem BioAssay AID485297 (National Center for Advancing Translational Sciences (NCATS), 2010)
